Screens as filed in PubChem BioAssay.
Rows were chosen to be rich in hits. Some 3.4% of all compounds tested hit in one or more screens of this group.
MITF primary – human MITF inhibition, primary screen; O75030; AlphaScreen MITF homodimerization, bead proximity signal; inhibition, % at 2.6 µM; 0.91% of 650,000 active; in the data active = inhibition above about 50%;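 note: 0% = vehicle wells with protein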
Target sequence (O75030 whole entry, looked up): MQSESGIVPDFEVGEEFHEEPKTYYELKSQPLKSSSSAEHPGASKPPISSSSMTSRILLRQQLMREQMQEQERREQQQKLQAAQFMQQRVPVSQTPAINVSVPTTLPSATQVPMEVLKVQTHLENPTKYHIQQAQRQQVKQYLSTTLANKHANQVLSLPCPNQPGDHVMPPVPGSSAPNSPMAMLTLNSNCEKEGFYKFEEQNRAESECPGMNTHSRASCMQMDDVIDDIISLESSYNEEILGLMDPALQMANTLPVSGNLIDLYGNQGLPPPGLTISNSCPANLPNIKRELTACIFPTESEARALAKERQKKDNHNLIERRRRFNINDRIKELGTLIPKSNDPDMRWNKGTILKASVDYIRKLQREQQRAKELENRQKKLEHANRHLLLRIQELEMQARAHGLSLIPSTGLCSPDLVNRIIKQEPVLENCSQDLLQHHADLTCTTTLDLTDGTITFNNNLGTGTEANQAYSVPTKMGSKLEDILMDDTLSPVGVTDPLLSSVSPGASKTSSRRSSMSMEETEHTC
TEAD-YAP inh – TEAD-YAP interaction inhibition; HEK-TIYL cells, TEAD-Gal4/YAP UAS-luciferase luminescence; inhibition, % at 9.12 µM; 1.4% of 640,000 active; AID 1259422; in the data active = inhibition above about 32%;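 note: 0% = median of test compound wells and 100% = reference inhibitor wells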
FBW7 activator – human FBW7 E3 ligase activation, primary screen; 0.13% of 650,000 active; normalized activity (activation), % at 26.1 µM; AlphaScreen FBW7–phospho-cyclin E peptide binding, activator screen; Q969H0; in the data active = normalized activity above about 1.9%;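 note: purified mutant Fbw7 with reduced substrate affinity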
GPR151 ag – activates the human receptor GPR151; PathHunter beta-arrestin GPR151 cells, luminescence; activation, % at 11.2 µM; 1% of 650,000 active; AID 1508602; in the data active = activation above about 4.9%;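 note: 0% = median of compound wells and 100% = cells with positive control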
MITF confirm – confirmation of human MITF inhibitors | AID 1259372 | inhibition, % at 2.6 µM | shares compounds with MITF primary | 16% of 4,700 active | AlphaScreen MITF homodimerization, biotin/His-MITF beads;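 active = inhibition above a cutoff derived from the DMSO control wells, cut at about 28% in these data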;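 note: 0% = MITF dimer wells with DMSO only; inhibitors lower the bead chemiluminescence by keeping MITF from dimerizing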
AS interf DR – AlphaScreen optical interference, dose response counter-screen. shares compounds with MITF primary. AlphaScreen optical interference counterscreen, cell-free. IC50, µM. 6% of 480 active. AID 1259373; call rule not given here
AlphaScreen intf2 – counter-screen: compounds optically interfering with AlphaScreen; shares compounds with MITF primary; LysRS AlphaScreen counterscreen, signal interference, triplicate; inhibition, % at 2.6 µM; 7.6% of 4,700 active; AID 1259376;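 active = inhibition above a cutoff derived from the DMSO control wells, cut at about 30% in these data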
* = called active by the depositor; nt = no result shown.

SMILES | MITF primary | TEAD-YAP inh | FBW7 activator | GPR151 ag | MITF confirm | AlphaScreen intf2 | others
O=C(Nc1cc(Cl)cc(Cl)c1)c1ccccn1 | 0 | -7 | 0 | 0 | nt | nt
Cc1cc(C)nc(NS(=O)(=O)c2ccc(Cl)s2)c1 | -23 | 6 | 0 | -1 | nt | nt
Cc1c(C(=O)N2CCCC(C)C2)sc2ncn(Cc3ccccc3F)c(=O)c12 (stereo not drawn) | -3 | -1 | 0 | -1 | nt | nt
Cc1[nH]c2c(-n3c(C)cc(C(F)(F)F)cc3=O)cccc2c1C | 53* | 3 | 0 | 1 | 9 | 12
O=[N+]([O-])c1ccccc1CN1CCN(C2CCCC2)CC1 | 73* | 1 | 0 | -1 | 9 | 2
COc1ccc(NC(=O)/C=C/c2ccc(C)o2)cc1 | 10 | -48 | 0 | 1 | nt | nt
Cc1ccc(C(C)C)cc1OCCOCCN1CCCC1 | 54* | 4 | 0 | -2 | -5 | -14
COC(=O)c1c(NC(=O)COc2cc(C)cc(C)c2)sc2c1CCC2 | -1 | 0 | 0 | 0 | nt | nt
COc1cc(C(=O)N2CCN(Cc3ccccc3[N+](=O)[O-])CC2)cc(OC)c1OC | 67* | 2 | 0 | 2 | -17 | -4
COC(=O)C1=CN(CC2CCCO2)C=C(C(=O)OC)C1c1cccc(O)c1 (stereo not drawn) | 11 | 3 | 0 | 0 | nt | nt
O=C(NNC(=S)NCC1CCCO1)c1ccccn1 (stereo not drawn) | 118* | 23 | -2 | 1 | 116* | 100*
COc1cc(/C=C2\C(=O)ON=C2c2ccccc2)ccc1OCc1ccccc1Cl | 42 | -32 | 0 | -1 | nt | nt
COc1ccc2nc(-c3ccco3)c(-c3ccco3)nc2c1 | 52* | -1 | 0 | -2 | 66* | 19 | AS interf DR=>5.8
CCc1ccc(OCC(=O)Nc2ccc(Cl)cn2)cc1 | -3 | -29 | 0 | 2 | nt | nt
Nc1ccc(-c2nc3ccc(N)cc3[nH]2)cc1 | -13 | -17 | 0 | -5 | nt | nt
COc1cccc(-n2c(SCC(=O)Nc3ccc(C)cc3)nc3n[nH]c(C)c3c2=N)c1 | 11 | 6 | 0 | 3 | nt | nt
Cc1ccc(S(=O)(=O)N2CCN(Cc3ccccc3[N+](=O)[O-])CC2)cc1 | 78* | 1 | 0 | 3 | 9 | 15
O=C1N[C@H](Cc2ccccc2)C(=O)N2CCN(C(=O)NCc3ccccc3)C[C@H]12 | 69* | 7 | 0 | -1 | 64* | -6 | AS interf DR=>6.5
CC(C)(C)C(=O)COC(=O)c1cccc(N2C(=O)c3ccccc3C2=O)c1 | 53* | 1 | 0 | 0 | 7 | -2
COCc1ccc(O)c2ncccc12 | 91* | 91* | 0 | 0 | 109* | 101*
O=c1[nH]cnc2nc(-c3ccco3)c(-c3ccco3)nc12 | 87* | 0 | -1 | 0 | 60* | 5 | AS interf DR=>7.6
COC(=O)C(C)n1cnc2c(nnn2Cc2ccccc2F)c1=O (stereo not drawn) | -6 | -7 | 0 | -1 | nt | nt
O=[N+]([O-])c1ccccc1CN1CCN(C2CCN(Cc3ccccc3)CC2)CC1 | 88* | 3 | 0 | -2 | 2 | 13
COc1ccc(/C=N/NC(=O)C(C)Nc2ccc(C)cc2)c(OC)c1 (stereo not drawn) | 12 | 7 | 0 | -1 | nt | nt
CC(=O)NCc1ccc(-c2csc(N)n2)cc1 | -5 | 13 | 0 | 2 | nt | nt
SMILES | MITF primary | TEAD-YAP inh | FBW7 activator | GPR151 ag | MITF confirm | AlphaScreen intf2 | others
COCCn1c(=O)[nH]c2cc(C(=O)NCCN3CCCC3)ccc2c1=O | 6 | 8 | 0 | 2 | nt | nt
CCC(CC)CN1CCc2nnc(CNC(=O)C3CCC(=O)N3)n2CC1 (stereo not drawn) | 78* | 0 | 0 | 0 | 1 | 2
O=C(CSc1ncccc1C(=O)N1CCN(c2cccc(Cl)c2)CC1)Nc1ccc(Br)cc1F | 0 | -41 | 0 | 1 | nt | nt
CC(C)(c1ccccc1)c1ccc(OCC(O)CNC2CCS(=O)(=O)C2)cc1 (stereo not drawn) | 77* | -3 | 0 | 0 | -18 | 7
COC(=O)c1ccc(/C=C/C(=O)c2ccc(F)cc2)cc1 | 0 | -40 | 0 | 3 | nt | nt
COc1ccc(N(C2=NCCCS2)S(=O)(=O)c2ccc(OC)cc2)cc1 | 56* | 5 | 0 | 0 | -12 | -4
CCOc1cccc(OCCCN2CCNCC2)c1 | 54* | -15 | 0 | 0 | -1 | -2
O=S(=O)(NCC(c1cccs1)S(=O)(=O)c1ccc(Cl)cc1)c1cccs1 (stereo not drawn) | 73* | 6 | 1 | 0 | 18 | 3
O=S(=O)(c1ccc2ccccc2c1)N1CCN(Cc2ccc(F)cc2)CC1 | 54* | 11 | 0 | 0 | 12 | 12
Cc1cc(S(=O)(=O)N2CCN(CCC(=O)O)CC2)ccc1Br | 54* | -1 | 0 | -1 | -8 | -1
CCC(CC)NC(=O)c1cc([N+](=O)[O-])ccc1N1CCOCC1 | 3 | 9 | 0 | 1 | nt | nt
CCC(=O)Nc1ccc(C(=O)Nc2ccccc2C#N)cc1 | 51* | -9 | 0 | -1 | -10 | -6
O=C(NCCOc1ccc2nnc(-c3ccccc3Cl)n2n1)Nc1ccc(Cl)cc1 | -3 | 2 | 0 | 1 | nt | nt
O=C(NCc1ccncc1)c1c(O)c2cccc3c2n(c1=O)CCC3 | -8 | -5 | 0 | -1 | nt | nt
CC(=O)Nc1nonc1NC(=O)CSc1nnc(N)s1 | 6 | 5 | 0 | 1 | nt | nt
O=C(Nc1c2c(nn1-c1ccc(Cl)cc1)CSC2)c1ccc(C(=O)c2ccccc2)cc1 | 10 | -8 | 0 | 1 | nt | nt
O=C(O)COc1ccccc1/C=N\NC(=O)CN1CCN(Cc2ccccc2Cl)CC1 | -8 | -7 | 0 | -1 | nt | nt
CN(C(=O)Cc1ccc(NC2=NC3CS(=O)(=O)CC3S2)cc1)C1CCCCC1 (stereo not drawn) | 58* | -8 | -1 | 4 | 56* | 42*
CC(=O)Oc1ccc(C(=O)c2ccc(OC(C)=O)cc2)cc1 | 16 | 3 | 0 | 1 | nt | nt
Cc1ccc(-n2nc3c(c2NC(=O)c2ccc(C(=O)c4ccccc4)cc2)CSC3)c(C)c1 | -7 | -1 | 0 | 0 | nt | nt
COC1COC(=O)[C@@H](C)NC(=O)C/C=C/[C@H](C)[C@@H](OC)COC(=O)C/C=C/[C@@H]1C (stereo partly drawn) | -3 | nt | 0 | 1 | nt | nt
Cc1cccc(CN2CCC(N3CCC(C(=O)NC4CCCCCC4)CC3)CC2)n1 | 3 | 10 | 0 | -1 | nt | nt
CCOC(=O)n1c(=O)oc2cc([N+](=O)[O-])ccc21 | 2 | -2 | 0 | 0 | nt | nt
CCCCc1nc2ccccc2c(NC(=O)CN(CCCC)CCCC)c1CCC | 83* | -7 | 0 | 2 | 15 | -10
CN(C)CCCN(CCCN(C)C)Cc1ccc(F)c(Br)c1 | 53* | 4 | 0 | 1 | -13 | -4
O=C(CN1CCN(C(=O)NCc2cccs2)CC1)c1ccco1 | 58* | 5 | 0 | -1 | 9 | 28
